# ClpP mod: qHTS Assay for Activators of ClpP | ATP-dependent Clp protease proteolytic subunit (Bacillus subtilis (strain 168)), P80244 | AID 651965, 2013 | Potency, µM (titrated, usually from 57.5 µM) | hit rate 1.9% among 340,000 | purified B. subtilis ClpP, FRET peptide cleavage, 20 min; active = well fitted falling curve with a large enough effect; inconclusive = small, poorly fitted or top-dose-only effect; inactive = no such curve, though single readings can be large or run the other way; also: the source files actives as falling curves though it sought activators and does not explain the sign; nearly all actives have a fitted effect of over 65% in size
# Target sequence (P80244 whole entry, looked up): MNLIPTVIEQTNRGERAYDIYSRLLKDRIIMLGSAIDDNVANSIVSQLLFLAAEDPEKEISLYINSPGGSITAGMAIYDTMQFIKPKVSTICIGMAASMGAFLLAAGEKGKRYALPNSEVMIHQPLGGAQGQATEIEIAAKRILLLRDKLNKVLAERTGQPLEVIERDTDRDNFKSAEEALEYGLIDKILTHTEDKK
#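 Buffer: 100 mM Tris/HCl pH8, 100 mM KCl, 0.05% low protease BSA, 2.5% glycerol, 0.01% Tween-20. ClpP 10 microg/mL final; 20 min RT; delta FRET normalized to ADEP and DMSO controls.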
# A549 viability: Nrf2 qHTS screen for inhibitors: counterscreen for cytotoxicity; Potency, µM (highest dose often 46 µM), most hits filed as inhibitors; A549 ARE-Fluc cells, CellTiter-Fluor viability, 18-24 h; hit rate 0.16% among 390,000
#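 A549 ARE_Fluc cells in 5% FBS OPTI-MEM were exposed to compounds in concentration-response for 18-24 h at 37 deg C. Viability was read by CellTiter-Fluor fluorescence (Ex 405/Em 525) after 30 min, before the luciferase read.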
# miR-21 act: qHTS Assay for Modulators of miRNAs and/orActivators of miR-21 | Potency, µM (highest dose often 38.3 µM), usual class: activators | AID 2288, 2010 | HeLa miR-21 FLuc reporter, luciferase, 48 h | 340,000 tested, under 10 active;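 also: miR-21 action dims this reporter so a rising signal means less miR-21 action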
#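 HeLa cells stably expressing CMV-driven firefly luciferase with a downstream miR-21 binding sequence, endogenously expressing miR-21, were treated with titrations (up to about 40uM final) for 48 hours at 37 degree Celsius. Luciferase luminescence was read after lysis.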
# Nrf2 ARE act: qHTS of Nrf2 Activators. AID 624171, 2012. AREc32 ARE-luciferase reporter (MCF7-derived line), luminescence, 24 h. Potency, µM (titrated, usually from 46.1 µM), most hits filed as activators. hit rate 0.31% among 410,000; also: nearly all actives have a fitted effect of over 65% in size
#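 For detection, Steady-Glo was added and plates sat 30 min at RT; before that, AREc32_Fluc cells grown overnight in OPTI-MEM/5% FBS had been treated with 23 nL compound for 24 hr at 37 deg C.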
# Nrf2 inh: Nrf2 qHTS screen for inhibitors. A549 ARE-Fluc reporter, luciferase luminescence, 18-24 h. Potency, µM (doses to about 46 µM), actives largely listed as inhibitors. hit rate 2.1% among 360,000; also: nearly all actives have a fitted effect of over 60% in size
#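 In this cell-based qHTS, ARE-driven firefly luciferase in A549 cells reports Nrf2 activity; the luminescent signal after BugLite lysis is the measured value, with a prior CellTiter-Fluor read for cell health.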
# TCR act: Activators of T cell receptors: qHTS campaign | primary human leukocytes, anti-CD3, IL-2 HTRF, 48 h | Potency, µM (highest dose often 9.22 µM), usual class: activators | 330,000 tested, under 10 active | AID 504894, 2011
#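 1) Mix primary human leukocytes, a-CD3 beads and compound. 2) Incubate 48 hr. 3) Add HTRF IL-2 reagents (a-IL-2-K, a-IL-2-d2).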
# Hits are given with their value; 0 = inactive; ? = inconclusive; - = not tested or not shown. Shown are actives, neighbours in structure and some others; about 3.7% of the full set was active somewhere. Unless noted, calls follow the shape of the dose curve; as a rule, active = well fitted curve in the direction sought with a large enough effect; inconclusive = small, poorly fitted or top-dose-only effect, or another doubt; inactive = no such curve, though single readings can be large; an effect the other way counts as inactive or inconclusive.
SMILES,ClpP mod,A549 viability,miR-21 act,Nrf2 ARE act,Nrf2 inh,TCR act
CCOc1ccc2[nH]c(C)c(CN3CCN(C)CC3)c(=O)c2c1,0,0,0,0,0,0
Cc1cccc(CCNC(=O)C2CCN(c3nc4ccccc4nc3C(F)(F)F)CC2)c1,0,0,0,0,0,-
C=CCOc1ccccc1CN1CCC(Oc2cc(C(=O)NC3CC3)ccc2OC)CC1,?,0,0,0,0,0
COc1ccc2c(c1)CCc1cc(C(=O)N3CCN(c4ccc(N5CCOCC5)nn4)CC3)sc1-2,0,0,0,0,18µM,0
COc1ccccc1C(=O)N1CCN(c2nc3cc(C)cc(C)c3cc2C#N)CC1,0,-,-,0,-,-
CCOc1cc2[nH]c(=O)n(CCCCCC(=O)NCc3ccco3)c(=O)c2cc1OCC,22µM,0,0,0,0,0
CCCCOC(=O)c1ccc(NC(=O)COC(=O)c2ccc3ncsc3c2)cc1,?,0,-,0,0,0
CCOc1ccc(-c2cn3c(n2)sc2cc(C(=O)NCCc4ccc(OC)c(OC)c4)ccc23)cc1,35µM,0,0,0,?,-
CCOc1cc2[nH]c(=O)n(CCCCC(=O)N3CCN(c4ccc(OC)cc4)CC3)c(=O)c2cc1OCC,0,0,0,0,-,-
COc1cccc(NC(=O)c2ccc(-c3nc(COc4ccccc4)c(C)o3)cc2)c1,?,0,0,0,-,-
O=C(Nc1cccc(-c2nnc(-c3ccccc3)o2)c1)c1ccc(Br)o1,0,?,0,0,23.1µM,0
CC1CCN(S(=O)(=O)c2ccc3c(c2)N(CC(=O)Nc2ccc(F)c(Cl)c2)C(=O)CO3)CC1,0,0,0,0,?,-
Oc1ccc(CNCc2ccccc2F)c2cccnc12,-,0,-,-,1.3µM,-
Cc1cc(C)nc(SCC(=O)c2ccc(F)cc2F)n1,0,0,0,0,0,0
COc1ccc(C(NC(=O)C2CCCCC2)c2c(O)ccc3ccccc23)cc1 (centres undefined),25µM,0,0,0,?,0
Cc1c(C(=O)O)sc2ncnc(N3CCCCC3C)c12 (centres undefined),0,0,0,0,?,0
COc1ccc(-c2nc(CSCC(=O)NCc3ccc4c(c3)OCO4)c(C)o2)cc1OC,0,0,0,0,0,0
CCOc1ccc2oc(C(=O)Nc3ccc(C)cn3)c(C)c2c1,0,-,-,0,-,-
COc1ccc(CCNC(=O)c2ccc(-c3cccc([N+](=O)[O-])c3)o2)cc1OC,-,0,0,0,?,0
COC(=O)c1ccc2[nH]c(C)c(CN3CCCC3)c(=O)c2c1,28.2µM,0,0,0,0,0
O=C(Nc1ccc(-c2nnc(-c3ccco3)o2)cc1)C(c1ccccc1)c1ccccc1,28µM,0,0,0,?,0
CCn1cc(C(=O)NCc2ccco2)c(=O)c2cc(F)c(N3CCN(C(=O)c4ccco4)CC3)cc21,28µM,0,0,0,0,0
C=CCn1cc(C(=O)NCc2ccco2)c(=O)c2cc(S(=O)(=O)N3CCCCCC3)ccc21,0,0,0,0,12µM,0
N#Cc1nc(-c2ccc(F)cc2)oc1N1CCN(C(=O)c2ccco2)CC1,3.2µM,0,0,0,0,0
COc1cccc(NC(=O)c2sc3ncn(CC(=O)N4CCN(c5ccccn5)CC4)c(=O)c3c2C)c1,0,0,0,0,0,0
SMILES,ClpP mod,A549 viability,miR-21 act,Nrf2 ARE act,Nrf2 inh,TCR act
COc1ccc(-c2nnc(CSc3nc4ccccc4c(=O)n3C)o2)cc1OC,0,0,0,0,-,0
COc1cnc(-c2ccccn2)nc1N(C)c1ccccc1,-,0,0,0,0,0
O=C(Nc1ccc(S(=O)(=O)N2CCC(c3nc4ccccc4s3)CC2)cc1)c1ccccc1,0,0,0,0,?,-
CCN1/C(=C/c2ccc3cc(C)ccc3[n+]2C)Sc2ccc3sccc3c21,0,0,?,0,18.4µM,0
Cc1nc(-c2coc3c(CN(C)C)c(O)ccc3c2=O)cs1,32µM,0,0,0,0,0
Cc1cc(C)nc(N2CCCC(C(=O)NCCc3ccc(F)cc3)C2)n1 (centres undefined),11µM,0,0,0,0,0
Brc1ccccc1-c1nnc(CSc2nncn2-c2ccccc2)o1,0,0,0,0,0,-

# From PubChem BioAssay
